Screening data as filed in PubChem.
Shown are actives, neighbours in structure and some others; about 9.4% of the full set was active somewhere.
Rab9 promoter act = Rab9 promoter activation; 320,000 compounds, 2.8% hits; Potency, µM (top dose mostly 9.22 µM), inactives show at the top dose activation, negative = inhibition, actives largely listed as activators; Huh7 Rab9 promoter-luciferase reporter, luminescence, 24 h; note: % of control where 0% means no effect; nearly all actives have a fitted effect of over 60% in size
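Cells were plated at 1500 per well in reduced-serum medium with 10% FBS and left 2 h. Compound in DMSO was then added for 24 h at 37 °C. Reporter signal was read by luminescence after 10 min with luciferase detection reagent.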
ELG1 DNA repair = ELG1-dependent DNA repair inhibition. HEK293T ELG1-luciferase reporter, luminescence, 16 h; DNA damage induced by 5-fluorouridine. Potency, µM (titrated, usually from 46.1 µM), without a hit: at the highest dose activity change, negative = inhibition, most hits filed as inhibitors. 330,000 compounds, 2.3% hits. AID 504467; note: % is set by controls: 0 for no effect and ±100 for the full control effect; nearly all actives have a fitted effect of over 55% in size
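Overnight (16 hr) co-exposure of 2,000 cells/well to 5-fluorouridine and compound at 37 °C preceded detection. Luciferase was quantified via ONE-Glo luminescence; loss of signal denotes inhibition.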
FLuc counter = firefly luciferase modulation, counter-screen for miR-21 project. P08659. purified FLuc, Km substrates, luminescence inhibition. Potency, µM (titrated, usually from 57.5 µM), for the others: top-dose activity change, negative = inhibition, actives largely listed as inhibitors. 360,000 compounds, 6.9% hits;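 note: plate controls were vehicle for no effect and reference inhibitor for full effect; nearly all actives have a fitted effect of over 55% in size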
Target sequence (P08659 whole entry, looked up): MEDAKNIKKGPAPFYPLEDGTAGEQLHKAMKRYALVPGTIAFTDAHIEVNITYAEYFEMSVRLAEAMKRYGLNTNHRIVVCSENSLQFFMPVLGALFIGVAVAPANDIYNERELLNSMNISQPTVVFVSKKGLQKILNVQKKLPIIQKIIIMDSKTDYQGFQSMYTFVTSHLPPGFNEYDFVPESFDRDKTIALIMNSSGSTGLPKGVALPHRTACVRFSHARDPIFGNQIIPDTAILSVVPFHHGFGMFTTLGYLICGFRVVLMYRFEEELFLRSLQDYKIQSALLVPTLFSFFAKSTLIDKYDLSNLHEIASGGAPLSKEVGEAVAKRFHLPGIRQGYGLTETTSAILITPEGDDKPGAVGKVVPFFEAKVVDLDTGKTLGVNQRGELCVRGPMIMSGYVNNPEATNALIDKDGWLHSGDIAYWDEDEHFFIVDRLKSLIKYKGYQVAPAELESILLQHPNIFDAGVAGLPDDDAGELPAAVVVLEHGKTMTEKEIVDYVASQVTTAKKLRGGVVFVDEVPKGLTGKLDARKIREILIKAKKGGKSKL
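Purified P. pyralis luciferase (10nM final) with 10uM D-luciferin and 10uM ATP (Km levels) in 50mM Tris acetate pH 7.5, 10mM Mg acetate, 0.01% Tween-20, 0.05% BSA; qHTS 6-point titration, ~60 µM downward; luminescence read.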
SMN2 splice enh = enhancers of SMN2 splice variant expression. 210,000 compounds, 2.8% hits. Potency, µM (series often up to 46.1 µM), for inactives: at the top dose activity change, positive = activation, most hits filed as activators. HEK293 SMN2-luciferase splicing reporter, luminescence, 30-36 h; note: % of control where 0% means no effect; nearly all actives have a fitted effect of over 55% in size
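qHTS luciferase splicing reporter: luminescence rises when SMN2 exon 7 is included in transfected HEK293 cells. Compound exposure lasted 30-36 h at 37C, with 4.5 mM final sodium butyrate as control, followed by a ONE-Glo read.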
ELG1 genotox = induces genotoxicity in HEK293T cells with luciferase-tagged ELG1; HEK293T ELG1-luciferase reporter, luminescence, 16 h; Potency, µM (top dose mostly 46 µM), without a hit: at the top dose activity change, positive = activation, actives largely listed as activators; 330,000 compounds, 1.3% hits; note: % of control where 0% means no effect; nearly all actives have a fitted effect of over 60% in size
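DMSO vehicle served as control against compound-treated ELG1-luciferase HEK293T cells; exposure lasted 16 hr at 37 °C and 5% CO2, followed by ONE-Glo luminescence detection after 30 min.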
NPC1 prom act = activators of NPC1 promoter; Potency, µM (titrated, usually from 9.22 µM), inactives show at the top dose activation, most hits filed as activators; Huh7 NPC1 promoter luciferase reporter, 24 h; 320,000 compounds, 2.4% hits; AID 485313; note: % of control where 0% means no effect; nearly all actives have a fitted effect of over 60% in size
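Cells: Huh7 expressing luciferase under the NPC1 promoter, 1500/well. Seeded 2 h, compound added, incubated 24 h at 37 °C. Luciferase reagent, 10 min ambient, then luminescence.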
Numbers without * were called inactive; ? = inconclusive; . = no result given; [ ] = another dose, or the depositor's remark. Calls come from the whole dose curve; as a rule, active = well fitted curve in the direction sought with a large enough effect; inconclusive = small, poorly fitted or top-dose-only effect, or another doubt; inactive = no such curve, though single readings can be large; an effect the other way counts as inactive or inconclusive. Potency is the fitted concentration of half-maximal effect.

SMILES | Rab9 promoter act | ELG1 DNA repair | FLuc counter | SMN2 splice enh | ELG1 genotox | NPC1 prom act
COC(OC)c1ccnc(-c2ccc(OC(C)=O)cc2)n1 | 5% | ? | ? | ? | 13% | 0%
CCOC(=O)c1sc2nc3n(c(=O)c2c1C)CCCCC3 | ? | ? | 15µM* | 7% | ? | ?
CCn1nnc2sc3c(c2c1=O)CCC(C)C3 (stereo unspecified) | ? | ? | 13µM* | -5% | 15% | ?
O=C(CCNc1ccccc1)c1ccc2c(c1)OCO2 | 2.5µM* | ? | 4.8µM* | 2% | ? | 2.2µM*
Oc1cc(Br)ccc1C=Nc1ccc(N2CCCCC2)cc1 | 26% | ? | 1.2µM* | . | -6% | 1%
CC(=O)OCC1=C(C(=O)O)N2C(=O)C(NC(=O)c3ccc(COc4cccc(Cl)c4Cl)o3)C2SC1 (stereo unspecified) | -5% | 11% | ? | 8% | 10% | 0%
CCS(=O)(=O)N1CCC(c2nc(-c3ccc(C(F)(F)F)cc3)no2)CC1 | -18% | 6.3µM* | 2% | -47% | -12% | -15%
CNC(=O)C1CCC(Cn2c(=O)c3sccc3n(Cc3ccccc3)c2=O)CC1 (stereo unspecified) | . | . | -2% | . | . | .
CCN1C/C(=C/c2cccs2)c2nc3ccccc3c(C(=O)O)c2C1 | -1% | -8% | 0% | . | 0% | 0%
C=CC[C@](C)(Nc1ccc(OC)cc1)C(=O)OCC | . | . | . | 18% | . | .
CCN(C(=O)COC(=O)c1c2c(nc3ccccc13)/C(=C/c1ccccc1)CC(C)C2)C1CCS(=O)(=O)C1 (stereo unspecified) | -10% | 6.5µM* | 6% | -16% | -11% | -6%
COc1ccc(Nc2cc(C)c3cc(NC(=O)c4cc(OC)cc(OC)c4)ccc3n2)cc1 | . | . | -3% | . | . | .
COc1ccccc1CNC(=O)c1cc2c(=O)n(Cc3cccs3)ccc2nc1C | . | . | -4% | . | . | .
CCOC(=O)c1cccc(NC(=O)c2cc3c(Cl)nc4ccc(C)cc4c3s2)c1 | . | . | -3% | 0% | . | .
CCn1nc(C)c(CNC(=O)c2cc(COc3ccccc3SC)on2)c1C | -1% | 3% | -16% | . | -7% | 0%
CCOc1ccc(CCNC(=O)c2cc(Nc3ccc(C)cc3C)nc3ccccc23)cc1OCC | . | . | ? | -1% | . | .
O=C(NCc1ccccc1Cl)c1ccc(CSCc2cccc(F)c2)o1 | . | . | -18% | . | . | .
CCn1cnc2sc(C(=O)Oc3cccc(C)c3)c(C)c2c1=O | ? | ? | ? | -14% | 18µM* | ?
CCN(CC)S(=O)(=O)c1ccc(NC(=O)[C@H](CSCc2ccccc2)N2Cc3ccccc3C2=O)cc1 | . | . | 5% | 4.5µM* | . | .
Cc1cccc(NC(=O)NC2CCCCCCC2)c1 | 3.5µM* | ? | 11µM* | . | ? | 1.6µM*
Cc1ccc(S(=O)(=O)NC(=O)Nc2ccc(N(C)C)cc2)cc1 | ? | ? | 24µM* | . | ? | 5%
COc1ccc(NC(=O)Nc2nnc(N3CCCCC3C)s2)cc1OC (stereo unspecified) | -5% | -1% | 17µM* | -4% | 1% | -2%
Cc1ccc2cc(C#N)c(NCCNC(=S)NCCCN(C)C)nc2c1C | -13% | ? | 3% | . | ? | -6%
CCOc1ccc(C(=O)Nc2cc(-c3ccccc3)no2)cc1 | . | . | 1.5µM* | ? | . | .
COc1cc(N=C(N)N=C(N)N)c2ncccc2c1 | . | . | . | -8%[9.22 µM] | . | .
SMILES | Rab9 promoter act | ELG1 DNA repair | FLuc counter | SMN2 splice enh | ELG1 genotox | NPC1 prom act
CC(C)OC(=O)/C(C#N)=C/c1cn(C)c2ccccc12 | 1% | 14% | -5% | . | -3% | 1%
CCOc1ccc(OCc2ccc(C(=O)Nc3cccnc3)o2)cc1 | ? | -2% | ? | 7.9µM* | -1% | 0.56µM*
Cc1cccc(NC(=O)c2cc(-c3cccnc3)nc3c(C)cccc23)n1 | -2% | -6% | ? | . | -10% | 0%
Cc1nn2c(-c3ccco3)ccnc2c1-c1ccc(Cl)cc1 | . | . | 5.4µM* | -13% | . | .
Cn1c(S(=O)(=O)Cc2ccc(Cl)cc2)nc2ccccc21 | -6% | -1% | -6% | . | -13% | -4%
CCc1nnc(SCc2nc(-c3ccccc3Cl)oc2C)c2cc3sc(C)cc3n12 | . | . | 5% | . | . | .
COc1cccc(OC)c1C(=O)Nc1cccc(-c2nc3ccccc3[nH]2)c1 | -2% | -19% | -2% | . | -1% | -2%
O=C(NC1=NC2CCCCC2N1)c1ccccc1 (stereo unspecified) | 0.32µM* | ? | 1.5µM* | 15% | 0.58µM* | 0.4µM*
Cc1ccc(CN2CCN(C3CCN(C(=O)c4ccc(C)cc4)CC3)C(=O)C2=O)cc1 | . | . | 1% | . | . | .
COc1ccc(C(=O)O/N=C(\N)Cc2cccs2)cc1OC | 5% | -6% | 5% | . | 13% | 1%
O=C1CC(c2ccccc2)=Nc2ccc(Br)cc2N1 | 1% | -8% | -5% | -4% | -1% | 2%
COC(=O)c1ccc(-c2cc3onc(-c4ccccc4)c3c(=O)n2C)cc1 | 28% | ? | 4.3µM* | . | ? | ?
COc1cccc2[nH]c(C(=O)NCc3ccccc3)cc12 | -5% | 21µM* | -19% | . | -3% | -4%
Cc1ccc(NC(=O)COC(=O)C2CC2(Cl)Cl)cc1C (stereo unspecified) | -1% | 12% | 8.5µM* | -8% | 3% | 1%
C=CCNC(=O)c1ccc(-c2ccc([N+](=O)[O-])cc2)o1 | 9% | ? | ? | 15% | 7% | 8%
CCOC(=O)c1c(C)[nH]c(C(=O)CSc2ccccc2)c1C | 0.4µM* | ? | 0.54µM* | . | 0.65µM* | 0.56µM*
COc1ccc(/C=C(\C#N)C(=O)Nc2cccc(C)n2)cc1 | 5% | ? | 0.95µM* | . | 2% | 0%
c1ccc(-c2nc(-c3ccc(-c4ccon4)s3)no2)cc1 | 1.4µM* | ? | 1.2µM* | . | ? | 1.1µM*
O=CN(/C=C1\Sc2ccccc2C1=O)Cc1ccccc1 | 18% | ? | 11µM* | -4% | ? | 10%
O=C(COC(=O)[C@H](Cc1c[nH]c2ccccc12)NC(=O)c1ccc(Cl)cc1)Nc1ccc2c(c1)OCO2 | 2% | 2% | 17µM* | -5% | 10% | -2%
O=S(=O)(c1ccc(F)cc1)N(Cc1nc(-c2ccc(Cl)cc2)no1)C1CCCCC1 | . | . | -2% | 6% | . | .
CCOC(=O)c1csc(-c2ccc(OC)c(OC)c2)n1 | 0% | ? | ? | -5% | -1% | -1%
COc1ccc(/C=C/C(=O)c2ccc(C)c([N+](=O)[O-])c2)cc1O | -4% | ? | 4.8µM* | 2% | 9% | 1%
Cc1cccnc1NC(=S)Nc1ccc(Br)cc1Cl | 3.2µM* | ? | 4.8µM* | 25µM* | ? | 3.2µM*
S=c1[nH]nc(-c2ccco2)n1/N=C/C(Cl)=C/c1ccccc1 | 1.6µM* | ? | ? | . | ? | 3.5µM*
